Bioassay records (PubChem)
Luciferase inh = inhibitors of firefly (Photinus pyralis) luciferase | purified P. pyralis luciferase, luminescence, biochemical | Potency, µM (top dose mostly 115 µM), usual class: inhibitors | 76,000 tested, 2.5% active | AID 1347043; further: nearly all actives have a fitted effect of over 65% in size
Target sequence (P08659 whole entry, looked up): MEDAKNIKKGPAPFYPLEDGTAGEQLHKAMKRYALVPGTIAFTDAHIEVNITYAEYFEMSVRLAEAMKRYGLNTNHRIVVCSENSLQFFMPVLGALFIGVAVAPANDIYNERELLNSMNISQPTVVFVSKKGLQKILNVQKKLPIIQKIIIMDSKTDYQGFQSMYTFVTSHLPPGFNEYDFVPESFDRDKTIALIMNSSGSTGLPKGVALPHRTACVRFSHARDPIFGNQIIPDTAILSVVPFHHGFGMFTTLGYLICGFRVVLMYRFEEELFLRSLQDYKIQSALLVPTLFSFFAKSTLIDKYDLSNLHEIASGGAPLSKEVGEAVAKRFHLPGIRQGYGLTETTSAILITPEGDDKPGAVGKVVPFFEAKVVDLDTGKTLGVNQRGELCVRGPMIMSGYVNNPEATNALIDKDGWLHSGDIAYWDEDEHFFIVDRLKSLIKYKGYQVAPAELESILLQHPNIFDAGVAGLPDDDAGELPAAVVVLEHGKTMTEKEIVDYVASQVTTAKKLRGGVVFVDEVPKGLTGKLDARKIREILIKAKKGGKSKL
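FLuc 10nM, D-luciferin 10uM, ATP 10uM, Mg acetate 10mM, Tris acetate pH 7.5, Tween/BSA; cpd qHTS; enzyme added last; CCD luminescence.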
NPR1 antag = blocks ANP-stimulated signaling of human Npr1 receptor; Potency, µM (highest dose often 46.3 µM), for inactives: at the top dose activity change, negative = inhibition, usual class: inhibitors; HEK293 hNpr1 GloSensor cGMP, ANP-stimulated luminescence; 76,000 tested, 1.6% active; P16066; AID 1347048; calls by dose curve; further: nearly all actives have a fitted effect of over 60% in size
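Compound pre-incubated 30 min at room temperature on GloSensor-loaded HEK293 cells stably carrying hNpr1 and the pGS-40F cGMP biosensor. Stimulation uses hNppA at 0.1 nM final; luminescence is taken at baseline and 20 min post-agonist.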
3T3 cytotox = cytotoxic compounds in NIH 3T3 cells; NIH 3T3 viability, CellTiter-Glo ATP luminescence, 48-72 h; Potency, µM (top dose mostly 96.7 µM), without a hit: at the highest dose activity change, negative = cytotoxicity, actives largely listed as inhibitors; 94,000 tested, 4.3% active; further: nearly all actives have a fitted effect of over 55% in size
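ATP-dependent luminescence (CellTiter-Glo) served as the viability signal for NIH 3T3 cells treated with compound for 48 or 72 hr at 37 °C.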
GPT2 inh = blocks human glutamate pyruvate transaminase 2 | AID 1671188 | Recombinant GPT2, coupled pyruvate oxidase/HRP Amplex Red fluorescence | Q8TD30 | 100,000 tested, 0.25% active | Potency, µM (highest dose often 57.7 µM), inactives show top-dose activity change, negative = inhibition, most hits filed as inhibitors; further: nearly all actives have a fitted effect of over 60% in size
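Fluorescence read-out: pyruvate from GPT2 turnover coupled to pyruvate oxidase, HRP and Amplex Red (0.2mM ThPP, 0.2U/mL PO and HRP, 50uM Amplex final). Substrates 250uM a-KG, 2mM L-alanine; enzyme 10ng/uL; 30 min RT.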
HEK cytotox = cytotoxic compounds in HEK 293 cells; HEK 293 viability, ATP luminescence (CellTiter-Glo), 48-72 h; Potency, µM (doses to about 115 µM), inactives show top-dose activity change, negative = cytotoxicity, hits mostly inhibitors; 94,000 tested, 6.6% active; further: nearly all actives have a fitted effect of over 60% in size
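Viability of HEK 293 cells, plated at 250 cells/well, was judged by cellular ATP after compound treatment for 48 or 72 hr. Luminescence was imaged 10 min after CellTiter-Glo addition at room temperature.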
* hit, by the source's call; i = inactive; ? = inconclusive; nt = no result given; [ ] = another dose, or the depositor's remark. Sampled rows, rich in hits. Any-hit rate of the full collection: about 10%. Unless noted, the call rests on the fitted dose curve; in most records, active means well fitted curve in the direction sought with a large enough effect; inconclusive means small, poorly fitted or top-dose-only effect, or another doubt; inactive means no such curve, though single readings can be large; an effect the other way counts as inactive or inconclusive. On the % scale 0 is the no-effect control and ±100 the full control effect; potency means the concentration at half of the fitted maximal effect.

SMILES | Luciferase inh | NPR1 antag | 3T3 cytotox | GPT2 inh | HEK cytotox
CC1(C)[C@H](Cc2cc(COc3ccccc3)on2)C[C@@H]1NC1CCC1 | i | 2.8%[70.6 µM] | 31.6µM* | 1.5%[88.5 µM] | 35.5µM*
NC(=O)c1noc2c1CN(c1cc(-c3ccccc3)nc3ccnn13)CC2 | i | -20.5% | ? | i[11.5 µM] | 44.7µM*
CCOC(=O)CNC(=O)c1cc(-c2ccc(Cl)cc2)cn1C | i | -16.1% | -26.9% | i | -16.3%
COc1ccc(N2C(=O)C3(CCCCC3)C2C(=O)N2CCN(CC(C)C)CC2)cc1 (stereo not given) | i | 6.8% | i | 3.5% | 0.9%
CC(C)(C)C(=O)N[C@H]1C[C@@H](Cc2cc(COc3ccccc3)on2)C1(C)C | i | -23.3%[70.6 µM] | ? | -17.9%[88.5 µM] | ?
Cc1ccc(C(CC(=O)N2CCc3ccccc3C2)c2cn(C)c3ccccc23)cc1 (stereo not given) | 35.5µM* | -17.9% | ? | ? | ?
c1cncc(Nc2cc3c(cn2)CN(Cc2c[nH]c4ccccc24)CCN3)c1 | ? | -23.4%[70.6 µM] | ? | -16.0%[88.5 µM] | 112µM*
CCNC(=O)N1CCc2nc(OCC)ccc2C1 | i | 11.7% | -18.6% | 2.9% | 1.4%
Fc1cccc(CN2CCNc3cc(Nc4ccccc4)ncc3C2)c1 | 31.6µM* | -22.1%[70.6 µM] | 44.7µM* | i | 39.8µM*
Cn1ncc2c(C(=O)NCC#N)cc(-c3ccc(F)cc3)nc21 | nt | nt | 35.5µM* | nt | ?
O=C(c1ccccc1F)N1CCCC2(C1)NC(=O)N(Cc1cccc(Cl)c1)C2=O (stereo not given) | i | -27.9% | -5.8% | -3.8% | ?
COc1ccc(-c2nc(-c3c(C)noc3C)cc3c2cc(-c2ccccc2)n3C)cn1 | i | -17.4%[70.6 µM] | 50.1µM* | -11.8%[88.5 µM] | ?
Cc1noc(-c2nc(-c3cccc(Cl)c3)no2)n1 | ? | -3.8% | 1.3% | -15.0% | ?
COc1ccc(OCc2cc(C(=O)NC(CO)C(C)C)no2)c2ccccc12 (stereo not given) | i | 9.7% | ? | 4.1% | ?
O=C(NCc1ccc(Cl)cc1)C1CCCN(c2ccnc3ccnn23)C1 (stereo not given) | nt | nt | ? | i | 50.1µM*
CCCn1cc(CNC(=O)c2ccc3c(c2)n(CC)c(=O)c2ccnn23)c(C)n1 | i | -0.1% | ? | i | 79.4µM*
CC1=C[C@@H](CNC(=O)c2ccc(C#N)cc2)[C@H](C(C)C)C[C@H]1Cc1nnc(-c2ccncc2)o1 | i | ? | ? | -14.5% | ?
O=C(Cc1c[nH]c2ncc(-c3ccccc3)cc12)NC1CC1 | i | ? | 89.1µM* | ? | ?
CC(C)NC(=O)N[C@H]1CCN2C(=O)c3cc(-c4ccccc4F)ccc3NC(=O)[C@@H]2C1 | i | 1.0%[70.6 µM] | -26.2%[174 µM] | ? | ?
Cc1nc(-c2ccccc2)n(Cc2cccc(C(F)(F)F)c2)c(=O)c1CCO | i | 0.6% | ? | -26.8% | 50.1µM*
Cc1cc(C)c(CNC(=O)c2nc(-c3cccc(O)c3)cc3[nH]ccc23)c(=O)[nH]1 | ? | 3.1%[70.6 µM] | 50.1µM* | -5.7%[88.5 µM] | 79.4µM*
COc1cccc(C2Cn3nnc(-c4nc(-c5ccccc5Br)no4)c3CO2)c1 (stereo not given) | i | -13.8% | -18.0% | 1.3% | -12.9%
Cc1ccc(CN2CCc3nc(C(C)C)nc(-c4ccc(O)cc4)c3C2)cc1 | i | 1.2% | ? | ? | ?
Cc1ccccc1CN1Cc2nc(-c3cncnc3)ccc2OCC1=O | i | -11.3%[70.6 µM] | 100µM* | -1.1%[88.5 µM] | ?
COc1ccc(CC(=O)N2CC(=O)N(C3CCCCC3)CC(O)C2)cc1 (stereo not given) | nt | nt | ? | nt | -10.8%
SMILES | Luciferase inh | NPR1 antag | 3T3 cytotox | GPT2 inh | HEK cytotox
COc1cc2cc(CN3CCC(N(C)C)C3)c(-c3cccc(Cl)c3)nc2cc1OC (stereo not given) | ? | -0.8% | ? | -3.5% | ?
CNC(=O)c1cccc(-c2cnc(Nc3cccc(F)c3)c3c2CCO3)c1 | 22.4µM* | -4.9%[70.6 µM] | ? | i | ?
O=C(N[C@H]1CCN2C(=O)c3cc(-c4cccc(C(F)(F)F)c4)ccc3NC(=O)[C@@H]2C1)c1ccncc1 | i | -1.6% | ? | 2.9% | 39.8µM*
O=C1NCc2ccccc2CC12CCCCN2CCCc1ccccc1 (stereo not given) | nt | nt | -0.3% | i | -7.1%
O=C(NCCc1ccccc1)c1ccc2nc(-c3ccccn3)oc2c1 | nt | nt | ? | i | 89.1µM*
COC(=O)N[C@@H]1C[C@H]2C[C@@H](C(C)C)OC[C@@]2(c2ccccc2)C1 | nt | nt | -28.2% | nt | ?
CO[C@H]1[C@H](NC(=O)c2cc(C)nn2C)c2ccccc2C12CCNCC2 | i | 2.8% | 0.4% | 0.4%[11.5 µM] | 0.8%
CC1Oc2ccc(NC(=O)Nc3ccccc3)cc2CN(Cc2ccccc2)C1=O (stereo not given) | ? | ? | 35.5µM* | 2.9% | 44.7µM*
O=C(c1ccc(C(F)(F)F)cc1)N1CCC2(CC1)C(=NC1CCCC1)NC(=O)N2c1cccnc1 | nt | nt | 35.5µM* | i | i
CNC(=O)CNC(=O)c1cccc(-c2ccc(C(F)(F)F)cc2)c1 | nt | nt | ? | i | ?
CNC(=O)c1cccc(-c2cnc3[nH]cc(CC(=O)N(C)C)c3c2)c1 | ? | 4.8%[70.6 µM] | ? | 3.2%[88.5 µM] | ?
COc1ccc(Nc2ccnc(N3CCCC(C(=O)NCc4cccs4)C3)n2)cc1 (stereo not given) | nt | nt | 35.5µM* | ? | 35.5µM*
COc1ccccc1-c1ccc(C(=O)N2CCC(NC(=O)c3ccccc3)CC2)cc1 | nt | nt | ? | -1.4% | ?
COc1ccccc1C(=O)N1CCC(C(=O)N2CCCC2c2nc3ccncc3[nH]2)CC1 (stereo not given) | nt | nt | -22.7% | -0.3% | -17.4%
CC1(CCCCN2CCOCC2)COc2ccc(C(=O)NCc3ccccc3)cc2N1 (stereo not given) | i | 0.6%[70.6 µM] | -21.7%[138 µM] | -21.7%[88.5 µM] | ?
COc1ccc(C(=O)N2CCN(C(=O)c3nc4cccnc4n(Cc4ccccc4)c3=O)CC2)cc1 | nt | nt | ? | 3.7% | ?
O=c1n(-c2ccc([N+](=O)[O-])cc2)nc2n1CCN(Cc1ccccc1)C2 | i | -22.5% | ? | i | 28.2µM*
COc1cccc([S+](=O)([O-])N2CCC3(CC2)NC(=O)c2ccccc2O3)c1 | i | ? | ? | -10.4% | 39.8µM*
COc1ccc(-c2cc(N3CCCC(NC(=O)c4cccc(OC)c4OC)C3)n[nH]2)cc1 (stereo not given) | ? | -10.6% | ? | ? | ?
